Our source for the composite z-score and z-score values is PubChem BioAssay.

The source made the active and inactive calls.

In test [1] the test system is PRMT1 (protein arginine N-methyltransferase 1). Kind of test: PRMT1 binders on small-molecule microarrays, primary screen, biochemical, small-molecule microarray, 635 nm fluorescence (AID 1088).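 Note: binding of Prmt1 protein to compounds spotted on small-molecule microarray slides.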 The conditions noted are these: small-molecule microarray binding, higher = more signal.
Test [2] is described as follows: yeast growth modulation, basal conditions, primary screen, YJM789 clinical isolate, OD600, 24 h (AID 1089).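 Note: growth of clinical yeast isolate S. cerevisiae YJM 789 seeded 1000 cells per well; test concentration not given here.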 To be noted: S. cerevisiae YJM789 growth, higher = more signal, called active from +8 up or from −8 down.
Test [3] can be described thus: fission yeast growth modulation, primary screen, strain 972, OD600, 24 h, no modulator (AID 1090).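 Note: basal condition with compound alone and no growth modifier present; test concentration not given here.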 To be noted: S. pombe 972 growth, higher = more signal, called active from +8 up or from −8 down.
The nature of test [4]: S. cerevisiae growth modulation with rapamycin, primary screen, strain BY4716, OD600, 96 h (AID 1091). Note: test concentration not given here. The conditions noted are these: higher = more signal, called active from +8 up or from −8 down.
Test [5] concerns the target Torsin-1A-interacting protein 2 (Homo sapiens) (UniProt Q8NFQ8). Description: LULL1 binders on small-molecule microarray, primary screen, cell lysate, human LULL1 lysate, 635/667 nm fluorescence (AID 1092).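 Note: probe is lysate of COS7 cells overexpressing human LULL1; score merges per-feature 667 nm fluorescence with signal-to-noise.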 The conditions noted are these: hLULL1 lysate binding, 635 nm fluorescence, higher = more signal.
Test [6] is described as follows: E. coli growth modulation, two-sided OD650, primary screen, E. coli filamentation project, strain DRC41, 24 h (AID 1093).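 Note: MC1000 strain lacking acrAB efflux and sulA so SOS filamentation is blocked; test concentration not given here.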 The conditions noted are these: OD650, 24 h, higher = more signal, called active from +8 up or from −8 down.
Test [7] in a line: small-molecule microarray binders of probe aLefty2, primary screen, biochemical, biotinylated probe, 635/667 nm fluorescence (AID 1094).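 Note: score merges spot fluorescence near 667 nm with spot signal-to-noise ratio.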 To be noted: higher = more signal.
The subject of test [8] is Noggin (protein binding on small-molecule microarray). Description: Noggin binders on small-molecule microarray, primary screen, biochemical, 635/667 nm fluorescence (AID 1095).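 Note: score merges 667 nm feature fluorescence with signal to noise over triplicate slides.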 The conditions noted are these: 635 nm fluorescence, higher = more signal.
The target in test [9] is Neurogenic locus notch homolog protein 3 (Homo sapiens) (UniProt Q9UM47). Description: NOTCH3 binders on small-molecule microarray, primary screen, biochemical, 635/667 nm fluorescence (AID 1096). The conditions noted are these: NOTCH3 binding, 635 nm fluorescence, higher = more signal.
Test [10] can be described thus: small-molecule microarray binders of probe aEGFR, primary screen, biochemical, biotinylated probe, 635/667 nm fluorescence (AID 1097).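 Note: probe is a biotinylated anti-EGFR antibody binding compounds printed on slides; score combines fluorescence near 667 nm and signal to noise of each spot.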 To be noted: higher = more signal.
For test [11], the system named is Plasmodium falciparum Sir2 (PF13_0152, Sir2A). Kind of test: pfSir2 binders on small-molecule microarrays, primary screen, biochemical, small-molecule microarray, 635 nm fluorescence (AID 1098).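 Note: score merges spot fluorescence intensity with its signal-to-noise ratio.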 The conditions noted are these: small-molecule microarray binding, fluorescence 635 nm; higher = more signal.
Test [12] can be described thus: small-molecule microarray binders of probe aDKK1, primary screen, biochemical, biotinylated probe, 635/667 nm fluorescence (AID 1099).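 Note: score merges 667nm spot fluorescence with signal to noise across triplicate slides; reference of the scale not given here.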 The conditions noted are these: higher = more signal.
Test [13] can be described thus: small-molecule microarray binders of probe aCHRDL2, primary screen, biochemical, biotinylated probe, 635/667 nm fluorescence (AID 1100). To be noted: higher = more signal.
Test [14] can be described thus: splicing luciferase reporter signal modulators, primary screen, spliceosome inhibition project, cell-based, HEK293, splice +/- reporter (AID 1101).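 Note: HEK293 cells carrying a splicing-competent luciferase reporter gene; test concentration not given here.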 The conditions noted are these: luminescence, 24 h, higher = more signal, called active from +8 up or from −8 down. A general note: A reporter such as luciferase makes a cellular process visible.
Test [15] has as its target Fibroblast growth factor 10 (Homo sapiens) (UniProt O15520). Description: FGF10 binders on small-molecule microarrays, primary screen, biochemical, small-molecule microarray, 635 nm fluorescence (AID 1102). The conditions noted are these: FGF10 binding, fluorescence 635 nm, higher = more signal.
Test [16] concerns glycogen synthase kinase-3 (GSK3A per assay name; protocol says GSK3B). Description: GSK3 binders on small-molecule microarrays, primary screen, biochemical, small-molecule microarray, 635 nm fluorescence, GSK3A (AID 1103). Note: the record names both GSK3A and GSK3B. To be noted: small-molecule microarray binding, fluorescence 635 nm; higher = more signal.
In test [17] the target is Epidermal growth factor receptor (Homo sapiens) (UniProt P00533). Description: EGFR binders on small-molecule microarrays, primary screen, biochemical, small-molecule microarray, 635 nm fluorescence (AID 1104).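 Note: score merges 667 nm emission intensity with spot signal to noise over triplicate slides.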 To be noted: EGFR binding, higher = more signal.
Test [18] has as its target Follistatin-related protein 3 (Homo sapiens) (UniProt O95633). Description: FSTL3 binders on small-molecule microarrays, primary screen, biochemical, small-molecule microarray, 635 nm fluorescence (AID 1105).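 Note: score merges emission near 667 nm and signal to noise per printed spot across three slides.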 To be noted: FSTL3 binding, higher = more signal.
For test [19], the target named is Dickkopf-related protein 1 (Homo sapiens) (UniProt O94907). Description: DKK1 binders on small-molecule microarrays, primary screen, biochemical, small-molecule microarray, 635 nm fluorescence scan (AID 1106).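 Note: score merges emission near 667 nm with signal to noise over three replicate slides.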 To be noted: DKK1 binding, higher = more signal.
Test [20] concerns Inhibin beta A chain (activin A). Kind of test: INHBA (activin A) binders on microarrays, primary screen, biochemical, small-molecule microarray, 635 nm fluorescence scan (AID 1107).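 Note: mouse activin A protein probed at 4.33 µg/mL on printed slides; score merges bound-protein fluorescence near 667 nm with spot signal-to-noise.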 The conditions noted are these: small-molecule microarray binding, higher = more signal.

Fibroblast growth factor 10 (Homo sapiens), sequence (O15520 whole entry, looked up): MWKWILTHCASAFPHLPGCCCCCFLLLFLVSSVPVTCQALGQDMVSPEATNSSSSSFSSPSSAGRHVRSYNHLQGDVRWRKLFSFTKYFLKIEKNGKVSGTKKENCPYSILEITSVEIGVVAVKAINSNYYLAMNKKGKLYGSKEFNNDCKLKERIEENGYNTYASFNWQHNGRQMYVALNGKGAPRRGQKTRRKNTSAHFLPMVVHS
Follistatin-related protein 3 (Homo sapiens), sequence (O95633 whole entry, looked up): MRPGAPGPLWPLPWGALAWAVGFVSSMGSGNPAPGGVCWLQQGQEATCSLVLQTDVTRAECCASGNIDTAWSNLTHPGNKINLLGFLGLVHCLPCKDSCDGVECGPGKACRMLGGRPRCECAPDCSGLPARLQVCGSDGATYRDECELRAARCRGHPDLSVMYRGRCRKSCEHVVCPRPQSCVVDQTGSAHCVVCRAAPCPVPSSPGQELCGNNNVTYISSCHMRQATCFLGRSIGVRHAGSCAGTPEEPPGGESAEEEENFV
Neurogenic locus notch homolog protein 3 (Homo sapiens), sequence (Q9UM47 whole entry, looked up): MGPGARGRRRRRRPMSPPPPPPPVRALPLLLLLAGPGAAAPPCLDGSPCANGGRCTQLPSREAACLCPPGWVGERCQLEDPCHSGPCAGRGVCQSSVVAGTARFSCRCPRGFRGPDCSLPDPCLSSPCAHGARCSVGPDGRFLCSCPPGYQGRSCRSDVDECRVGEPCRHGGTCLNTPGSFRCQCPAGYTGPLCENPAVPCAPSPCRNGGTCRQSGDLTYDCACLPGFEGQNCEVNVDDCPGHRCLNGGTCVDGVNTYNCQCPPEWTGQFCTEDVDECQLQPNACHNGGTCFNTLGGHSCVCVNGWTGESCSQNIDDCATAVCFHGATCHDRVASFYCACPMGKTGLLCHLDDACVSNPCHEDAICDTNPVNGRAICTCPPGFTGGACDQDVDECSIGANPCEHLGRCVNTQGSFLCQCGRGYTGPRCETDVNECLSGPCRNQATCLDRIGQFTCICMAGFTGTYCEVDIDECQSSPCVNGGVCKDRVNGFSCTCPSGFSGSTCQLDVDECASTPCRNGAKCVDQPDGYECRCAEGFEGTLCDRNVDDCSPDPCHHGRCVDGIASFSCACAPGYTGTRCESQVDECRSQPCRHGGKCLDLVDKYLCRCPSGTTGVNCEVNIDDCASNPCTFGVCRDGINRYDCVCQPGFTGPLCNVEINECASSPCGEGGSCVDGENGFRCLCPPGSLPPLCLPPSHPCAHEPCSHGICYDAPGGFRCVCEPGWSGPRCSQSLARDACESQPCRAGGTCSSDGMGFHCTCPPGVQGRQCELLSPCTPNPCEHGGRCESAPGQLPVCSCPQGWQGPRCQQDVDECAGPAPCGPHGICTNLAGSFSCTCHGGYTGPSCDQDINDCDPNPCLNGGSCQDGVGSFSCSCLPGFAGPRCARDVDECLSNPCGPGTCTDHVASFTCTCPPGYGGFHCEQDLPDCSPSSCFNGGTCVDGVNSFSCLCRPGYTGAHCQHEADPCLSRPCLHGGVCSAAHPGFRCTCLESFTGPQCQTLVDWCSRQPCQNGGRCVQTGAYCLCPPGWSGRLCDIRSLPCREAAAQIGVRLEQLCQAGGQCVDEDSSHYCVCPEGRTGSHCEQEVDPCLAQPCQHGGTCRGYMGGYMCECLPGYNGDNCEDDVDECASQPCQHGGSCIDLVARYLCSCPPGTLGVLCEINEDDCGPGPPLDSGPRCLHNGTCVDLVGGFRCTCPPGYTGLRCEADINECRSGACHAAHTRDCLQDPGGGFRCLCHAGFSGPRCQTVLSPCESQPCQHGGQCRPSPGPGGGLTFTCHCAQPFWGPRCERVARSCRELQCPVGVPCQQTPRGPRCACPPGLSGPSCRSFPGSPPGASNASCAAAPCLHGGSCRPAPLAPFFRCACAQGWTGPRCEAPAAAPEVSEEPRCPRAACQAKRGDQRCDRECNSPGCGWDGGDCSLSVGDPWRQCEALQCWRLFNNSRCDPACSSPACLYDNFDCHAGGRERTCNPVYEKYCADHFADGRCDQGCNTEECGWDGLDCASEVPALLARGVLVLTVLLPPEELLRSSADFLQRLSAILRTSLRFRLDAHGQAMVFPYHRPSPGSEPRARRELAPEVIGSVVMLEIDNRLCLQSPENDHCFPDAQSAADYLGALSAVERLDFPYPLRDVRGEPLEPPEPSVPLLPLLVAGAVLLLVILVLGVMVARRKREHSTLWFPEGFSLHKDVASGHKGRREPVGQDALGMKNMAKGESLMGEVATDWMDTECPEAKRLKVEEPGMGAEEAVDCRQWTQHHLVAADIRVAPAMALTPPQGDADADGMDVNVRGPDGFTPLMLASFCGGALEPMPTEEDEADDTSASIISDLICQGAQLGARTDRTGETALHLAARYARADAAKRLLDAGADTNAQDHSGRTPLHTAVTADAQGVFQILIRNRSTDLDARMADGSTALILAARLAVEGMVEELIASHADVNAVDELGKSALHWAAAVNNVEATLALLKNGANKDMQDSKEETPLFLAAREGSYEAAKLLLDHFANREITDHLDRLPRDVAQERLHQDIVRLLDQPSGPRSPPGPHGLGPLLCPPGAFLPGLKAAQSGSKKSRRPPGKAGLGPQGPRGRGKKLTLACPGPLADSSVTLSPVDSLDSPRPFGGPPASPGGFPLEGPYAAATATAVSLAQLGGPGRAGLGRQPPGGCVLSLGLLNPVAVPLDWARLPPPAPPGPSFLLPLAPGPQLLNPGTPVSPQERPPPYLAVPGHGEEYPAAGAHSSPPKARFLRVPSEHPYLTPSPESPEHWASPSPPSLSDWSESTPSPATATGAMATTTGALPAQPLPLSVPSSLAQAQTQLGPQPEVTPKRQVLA
Dickkopf-related protein 1 (Homo sapiens), sequence (O94907 whole entry, looked up): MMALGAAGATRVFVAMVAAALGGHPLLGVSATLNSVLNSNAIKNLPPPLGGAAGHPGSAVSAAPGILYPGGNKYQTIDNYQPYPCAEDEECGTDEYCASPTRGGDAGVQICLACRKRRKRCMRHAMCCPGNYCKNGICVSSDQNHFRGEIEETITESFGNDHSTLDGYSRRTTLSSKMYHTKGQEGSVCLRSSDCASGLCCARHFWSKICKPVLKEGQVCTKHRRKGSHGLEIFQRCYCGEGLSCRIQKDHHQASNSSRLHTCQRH
Torsin-1A-interacting protein 2 (Homo sapiens), sequence (Q8NFQ8 whole entry, looked up): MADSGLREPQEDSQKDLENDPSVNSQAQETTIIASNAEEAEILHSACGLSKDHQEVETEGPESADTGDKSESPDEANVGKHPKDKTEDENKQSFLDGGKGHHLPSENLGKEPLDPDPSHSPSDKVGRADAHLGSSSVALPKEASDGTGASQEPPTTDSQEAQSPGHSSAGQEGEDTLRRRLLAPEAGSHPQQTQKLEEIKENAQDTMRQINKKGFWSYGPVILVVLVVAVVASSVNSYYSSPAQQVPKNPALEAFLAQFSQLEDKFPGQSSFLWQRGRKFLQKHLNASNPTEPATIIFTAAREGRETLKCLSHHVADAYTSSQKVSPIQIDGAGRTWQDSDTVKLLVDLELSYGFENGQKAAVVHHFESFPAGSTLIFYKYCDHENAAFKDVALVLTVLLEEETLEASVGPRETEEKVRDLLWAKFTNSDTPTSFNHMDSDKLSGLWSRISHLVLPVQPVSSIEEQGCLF
Epidermal growth factor receptor (Homo sapiens), sequence (P00533 whole entry, looked up): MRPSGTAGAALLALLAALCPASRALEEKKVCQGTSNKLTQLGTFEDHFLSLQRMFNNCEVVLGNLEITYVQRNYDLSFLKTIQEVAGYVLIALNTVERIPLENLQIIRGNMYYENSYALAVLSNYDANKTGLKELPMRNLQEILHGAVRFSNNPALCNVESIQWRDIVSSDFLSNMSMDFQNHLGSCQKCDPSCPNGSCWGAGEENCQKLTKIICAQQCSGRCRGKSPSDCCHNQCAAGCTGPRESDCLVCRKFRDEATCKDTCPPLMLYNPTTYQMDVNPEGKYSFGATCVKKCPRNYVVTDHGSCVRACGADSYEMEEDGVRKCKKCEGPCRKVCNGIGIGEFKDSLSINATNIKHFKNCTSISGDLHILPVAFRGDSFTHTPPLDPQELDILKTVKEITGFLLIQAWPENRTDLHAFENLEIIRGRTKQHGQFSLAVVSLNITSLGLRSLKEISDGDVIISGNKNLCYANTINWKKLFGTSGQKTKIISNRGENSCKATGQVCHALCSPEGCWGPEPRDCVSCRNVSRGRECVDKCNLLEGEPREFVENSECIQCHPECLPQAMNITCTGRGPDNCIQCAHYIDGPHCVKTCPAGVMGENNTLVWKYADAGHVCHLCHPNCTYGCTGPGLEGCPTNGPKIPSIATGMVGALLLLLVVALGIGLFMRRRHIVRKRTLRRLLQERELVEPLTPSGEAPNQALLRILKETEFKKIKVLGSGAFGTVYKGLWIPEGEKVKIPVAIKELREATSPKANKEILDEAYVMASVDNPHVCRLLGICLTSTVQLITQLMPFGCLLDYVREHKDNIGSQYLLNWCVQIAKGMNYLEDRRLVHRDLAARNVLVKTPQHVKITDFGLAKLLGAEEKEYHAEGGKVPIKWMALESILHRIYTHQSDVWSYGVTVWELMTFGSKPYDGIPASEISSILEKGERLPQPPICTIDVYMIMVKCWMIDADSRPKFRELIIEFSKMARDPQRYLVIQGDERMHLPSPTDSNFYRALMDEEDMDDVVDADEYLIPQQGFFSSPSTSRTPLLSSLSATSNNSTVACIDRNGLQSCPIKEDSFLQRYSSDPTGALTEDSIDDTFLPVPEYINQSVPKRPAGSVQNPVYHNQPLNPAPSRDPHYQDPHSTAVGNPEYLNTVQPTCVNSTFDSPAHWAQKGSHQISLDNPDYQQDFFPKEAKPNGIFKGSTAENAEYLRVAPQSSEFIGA

Regarding `CCOC(=O)C1=C[C@@H](c2ccccc2)N(S(=O)(=O)c2ccc(C)cc2)[C@H]1c1cccc(Cl)c1`, the composite z-score stood at 1.57 in test [1]; 2.67 in test [5]; 0.268 in [7]; 0.688 in test [8]; 1.07 in test [9]; 0.143 in test [10]. For the same compound, the composite z-score stood at 0.937 in [11]; 1.09 in [12]; 1.17 in [13]; 0.839 in [15]; 1.27 in test [16]; 0.448 in test [17]. Further, the composite z-score in test [18] was 1.17; in test [19], -0.0943; in [20], -0.249. Besides, the z-score in test [2] is 0.962 (inactive); in test [3] it was 1.71 (inactive); in test [4], 2.24 (inactive); in [6] it was -0.913 (inactive); in test [14] it was -0.355 (inactive).
For `COC(=O)[C@@]1(Cc2ccc(OC)cc2)[C@H]2c3cc(C(=O)N(C)C)n(CCc4c[nH]c5ccc(O)cc45)c3C[C@H]2CN1C(=O)c1ccccc1`, the composite z-score in test [1] was 0.56; in test [5], 3.36; in [7] it was 0.41; in test [8], -0.0794; in test [9] it was 1.02; in test [10] it was 0.102. Also, the composite z-score in test [11] turned out to be 1.06; in test [12] it was 1.43; in test [13] it was 0.984; in test [15], 0.934; in test [16], 1.12; in test [17] it was 0.562. Also, the composite z-score in test [18] is 1.23; in [19], -0.509; in test [20] it was 1.26. Besides, the z-score in test [2] is 1.94 (inactive); in test [3], 0.466 (inactive); in [4] it was 3.51 (inactive); in [6], -0.765 (inactive); in test [14], -1.65 (inactive).
Take `CC(C)(C)OC(=O)CC[C@@]1(C(=O)O)N=C(c2ccc(OCCCO)cc2)O[C@@H]1c1ccccc1`: the composite z-score is 0.618 in [1]; 3.55 in [5]; 0.021 in [7]; -0.423 in test [8]; 0.183 in test [9]; -0.0884 in test [10]. In addition, the composite z-score in [11] was 0.492; in test [12], 0.325; in test [13], 0.824; in [15] it was -0.0905; in test [16] it was -0.126; in test [17] it was -0.566. Further, the composite z-score in test [18] was -0.294; in test [19], -0.646; in test [20], 0.253. The z-score was 0.586 (inactive) in test [2]; 1.24 (inactive) in [3]; 0.519 (inactive) in test [4]; 0.0219 (inactive) in test [6]; -0.176 (inactive) in [14].
`CC(C)(C)OC(=O)CC[C@]1(C(=O)NCCN2CCOCC2)N=C(c2ccc(OCCCO)cc2)O[C@H]1c1ccccc1N=[N+]=[N-]`: the composite z-score was 1.49 in [1]; 3.38 in [5]; 0.373 in test [7]; -0.238 in test [8]; 0.412 in [9]; 0.0988 in test [10]. Besides, the composite z-score came to 1.63 in [11]; 0.99 in test [12]; 1.12 in [13]; 0.177 in [15]; 1.17 in [16]; 0.303 in test [17]. The composite z-score in test [18] was 0.361; in test [19], -0.235; in [20], 1.24. Besides, the z-score in test [2] was -0.417 (inactive); in test [3], -0.437 (inactive); in test [4], -0.535 (inactive); in test [6], 0.102 (inactive); in [14], -1.03 (inactive).
Take `C[N+](C)(C)CCCC[C@@H]1NC(=O)[C@@H]2C[C@H](C(=O)O)[C@H](c3ccc(O)cc3)N2C1=O`: the composite z-score in test [1] is -0.701; in test [5], -0.972; in [7], -0.0943; in test [8], -0.342; in [9] it was -0.694; in test [10], -0.269. For the same compound, the composite z-score is -0.72 in test [11]; 0.0476 in test [12]; 0.937 in test [13]; -1.57 in [15]; -1.32 in [16]; -1.04 in test [17]. The composite z-score in [18] is 0.0994; in test [19], -0.0081; in test [20], 0.614. The z-score was 0.151 (inactive) in [2]; 0.229 (inactive) in [3]; -1.27 (inactive) in [4]; 0.0772 (inactive) in [6]; 0.116 (inactive) in test [14].
